NPR2 activator: GC-B (human) receptor activation | P20594 | HEK293-GC-B cells, CNP EC30, cGMP TR-FRET; 0% at EC30 CNP, 100% saturating CNP | activation, % at 10 µM | 0.11% of 370,000 active | AID 1920062;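 active = activation at 10 µM reaching about 35% in either raw or pattern-adjusted values, limit read from the data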
Target sequence (P20594 whole entry, looked up): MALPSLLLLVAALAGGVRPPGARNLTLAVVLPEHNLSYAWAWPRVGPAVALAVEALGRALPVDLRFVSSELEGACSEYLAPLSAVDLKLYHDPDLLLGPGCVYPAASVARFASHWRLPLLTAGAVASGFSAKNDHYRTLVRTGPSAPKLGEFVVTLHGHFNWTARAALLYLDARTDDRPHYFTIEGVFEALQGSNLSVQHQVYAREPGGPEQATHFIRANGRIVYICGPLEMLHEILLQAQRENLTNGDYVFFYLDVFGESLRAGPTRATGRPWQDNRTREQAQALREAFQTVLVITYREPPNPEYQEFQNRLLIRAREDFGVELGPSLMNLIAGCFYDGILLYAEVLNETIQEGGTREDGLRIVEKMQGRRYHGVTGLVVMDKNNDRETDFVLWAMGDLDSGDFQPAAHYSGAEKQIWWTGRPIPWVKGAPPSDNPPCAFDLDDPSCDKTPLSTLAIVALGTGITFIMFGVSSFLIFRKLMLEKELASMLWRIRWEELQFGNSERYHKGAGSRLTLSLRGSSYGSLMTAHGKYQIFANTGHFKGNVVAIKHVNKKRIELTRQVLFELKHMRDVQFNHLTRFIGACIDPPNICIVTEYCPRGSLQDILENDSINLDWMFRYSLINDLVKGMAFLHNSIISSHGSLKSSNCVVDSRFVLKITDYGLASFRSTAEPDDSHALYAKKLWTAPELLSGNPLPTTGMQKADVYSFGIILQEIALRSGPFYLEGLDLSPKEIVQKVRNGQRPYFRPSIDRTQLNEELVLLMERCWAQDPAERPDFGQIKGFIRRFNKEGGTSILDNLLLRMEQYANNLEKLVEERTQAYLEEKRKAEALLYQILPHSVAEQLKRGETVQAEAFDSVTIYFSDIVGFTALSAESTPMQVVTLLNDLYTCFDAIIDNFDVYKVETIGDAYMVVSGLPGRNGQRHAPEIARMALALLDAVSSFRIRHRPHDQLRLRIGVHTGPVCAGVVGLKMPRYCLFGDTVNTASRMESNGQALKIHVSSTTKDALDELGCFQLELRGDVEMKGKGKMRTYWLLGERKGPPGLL
HSF1 activator: increases HSF-1 driven luciferase reporter signal. activation, % at 9 µM. NIH3T3-HGL HSF-1 luciferase reporter, MG132, 8 h; 100% = twice DMSO control signal. 1.7% of 300,000 active;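 active = mean replicate activation of at least 50% with a set share of replicates each reaching 50%; inconclusive = only one of those two conditions met; inactive = mean below 50% and too few replicates reaching it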;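 also: 0% = median of the neutral control wells and 100% = twice that signal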
HSF1 inhib: HSF1 inhibition. NIH3T3-HGL HSE-luciferase, MG132-induced, luminescence 8 h; hits give low values. activity change, negative = inhibition, % at 7.5 µM (by protocol). 0.77% of 300,000 active. AID 2098;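 active = more than half of replicate wells show activity change below -50%, luminescence cut by over half; inconclusive = some wells, but at most half, below -50%; inactive = no replicate well below -50%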;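 also: luciferase reports HSF-1 transcriptional activity via heat shock element; 0% = median of DMSO wells and -100% = zero luminescence signal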
aDG glyco up: increases alpha dystroglycan glycosylation; Pro5-aDG cells, alpha-DG glycosylation AlphaScreen (IIH6); 0% Pro5, 100% B10-LARGE cell signal; 0.22% of 360,000 active; activation, % at 10 µM; AID 624168;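 active = activation of at least 8% versus controls, or a plate z-score of at least 8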;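 also: Pro5 are CHO cells carrying HIG-tagged alpha-DG that lacks glycosylation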
DYRK1A inh: blocks rat Dyrk1A kinase activity; ADP-Glo luminescence, NFATc1 peptide; inhibition, % at 12.5 µM; 0.43% of 310,000 active; in the data active = inhibition above about 50%;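 also: plate controls were vehicle with enzyme for no effect and no enzyme for full effect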
GC-A act: GC-A (human) enzyme activation; 0.14% of 370,000 active; activation, % at 10 µM; P16066; HEK293 GC-A cells, cGMP TR-FRET, EC30 ANP; 0% at EC30 ANP, 100% saturating ANP; in the data active = activation above about 40%
* marks the source's active call; other numbers are inactive results; ? = inconclusive; · = no result shown. Sampled rows, rich in hits. Any-hit rate of the full collection: about 2.5%.

SMILES	NPR2 activator	HSF1 activator	HSF1 inhib	aDG glyco up	DYRK1A inh	GC-A act
CCOC(=O)c1ccc(OS(=O)(=O)c2ccccc2)c(OC)c1	3	63*	25	0	5	-1
CCCCSc1nc(C)cc(SCC(=O)N/N=C/c2cccc(OC)c2O)n1	-4	84*	42	0	-1	-20
Cc1ccccc1CSc1nnc(-c2ccco2)n1Cc1ccco1	-2	117*	96	1	0	-7
Cc1ccc(CC2SC(N=C(N)N)=NC2=O)cc1 (stereo unspecified)	4	81*	34	0	1	-5
CCCc1nnc(NC(=O)CN2CCN(C)CC2)s1	1	-3	-6	1	2	-6
COc1ccc(NC(=O)COc2ccc3c(c2)OCO3)cc1	2	-32	-21	0	3	0
C(=N\Nc1nc(-c2cccnc2)nc2ccccc12)/c1ccccc1	3	4	-2	0	·	-1
CC(C)COc1ccc(-c2cc(C(=O)NN)[nH]n2)cc1	-4	52*	12	0	-2	-1
CC1(C)CC(=O)C=C(c2ccccc2-c2cccc(C(N)=O)c2)C1=O	2	·	·	·	·	0
CCNC1=C(Cl)C(=O)c2ccccc2C1=O	-5	26	15	12*	12	-3
CCOc1ccc(NC(=O)Nc2cccc(C(=O)O)c2)cc1	6	-76	-72*	0	4	0
COc1ccc(C(=O)N(C)Cc2ccccn2)cc1OC1CCN(C(C)C)CC1	0	12	6	0	-5	2
COc1ccc2[nH]c3c(=O)n(CCCN4CCOCC4)cnc3c2c1	-3	-70	-63*	0	9	-2
COc1ccc2c(c1)C1=NN(/C(C)=C/C(C)=O)C(c3ccc(F)cc3)C1CC2 (stereo unspecified)	0	53*	23	0	-4	-9
O=C(COc1ccc(Cl)cc1)NCCCNC(=O)c1ccccn1	-1	84*	30	0	-4	3
Cc1ccc(C(=O)Nc2ccc(C(=O)O)cc2NC(=O)c2ccc(C)cc2)cc1	-1	-55	-51*	0	·	2
O=C1NC(=S)S/C1=C\c1ccc(SCc2ccco2)o1	·	·	·	1	73*	·
COc1ccc(-c2ccn(-c3cccc(F)n3)n2)cc1	0	·	·	0	-1	4
COc1ccc(N2C(=O)CC(NNc3nc4ccccc4s3)C2=O)cc1 (stereo unspecified)	-2	114*	60	0	·	1
CCC(=O)Nc1cc(C(=O)OCC(=O)c2ccc(Cl)cc2Cl)ccc1C	2	26	5	0	2	57*
NC(=O)c1cc2cc(Br)ccc2oc1=NCc1ccccc1	-2	190*	142	0	15	1
COc1cccc(OCc2cc(C(=O)N(C)CCOc3ccc(C)cc3)no2)c1	-5	57*	34	0	-3	-6
COc1cc(C2NC(=S)NC(C)=C2C(=O)Nc2ccc(C)cc2)ccc1O (stereo unspecified)	6	84*	43	0	-4	3
COc1ccc(S(=O)(=O)N(C)c2ccc(C(=O)NCc3ccccn3)cc2)cc1	1	68*	23	-1	-2	-1
Cc1ccc(NC(=O)CN(C)C(=O)Cc2ccc(Cl)c(Cl)c2)cc1	2	14	3	0	15	-4
SMILES	NPR2 activator	HSF1 activator	HSF1 inhib	aDG glyco up	DYRK1A inh	GC-A act
Cc1cccc2c1cnn2C(=O)Nc1ccccc1Br	3	20	10	0	0	-5
NNC(=O)c1nn(-c2ccc(Cl)cc2)cc1O	-12	-72	-70*	0	-8	0
CCn1c(Sc2nc(C)nc3scc(-c4cccs4)c23)n[nH]c1=O	-3	29	16	0	2	5
CC(=O)Nc1ccc(-c2nnc(SCC(=O)NCc3ccco3)n2C)cc1	3	7	2	0	0	-1
COc1cc(CNc2ncnc3c2[nH]c2ccc(C)cc23)cc(OC)c1	11	49	14	0	5	14
CCCCC(=O)Nc1nn(CCC)c2nc3ccccc3cc12	3	·	·	0	0	0
COc1ccc(OC)c(-c2cc(C(=O)N/N=C/c3cc(OC)c(OC)cc3OC)c3ccccc3n2)c1	20	-72	-69*	0	-3	17
COc1cc(OC)cc(N(C(=O)CNC(=O)c2ccco2)C(C(=O)NCC2CCCO2)c2ccccc2)c1 (stereo unspecified)	-4	-18	-1	0	-2	-1
Clc1ccc(-c2ccc(SCc3ccccn3)nn2)cc1	-1	81*	47	0	3	5
O=C1N=c2ccccc2=C1c1[nH]c(=S)[nH]c1O	-9	36	3	0	-2	-5
COc1ccc(/C=C/c2nc3ccccc3n2Cc2ccccc2OC)cc1	-5	68*	21	1	4	-12
c1ccc2[nH]c(SCc3cscn3)nc2c1	4	41	1	0	3	0
CC(C)[C@H](NC(=O)Cc1ccccc1)C(=O)OCc1cc(=O)n2c(n1)sc1ccccc12	-1	-78	-72*	0	-2	-1
COc1cccc(NC(=O)CC2C(=O)NC3CCCCC3N2C(=O)c2ccccc2)c1 (stereo unspecified)	-9	7	-3	0	-2	-13
Cc1ccc(C2=NOC(=O)/C2=C\C=C\c2ccccc2)cc1	6	133*	77	0	2	28
COc1ccccc1-c1nnc(SC2CCc3ccccc3NC2=O)s1 (stereo unspecified)	4	-63	-52*	0	8	-10
Cc1sc2nc(CSc3nc4ccccc4c(=O)n3CCCN3CCOCC3)[nH]c(=O)c2c1C	-1	61*	41	0	4	9
O=C(CSc1nnc(-c2ccccn2)o1)Nc1ccccc1Cl	-2	51*	17	0	-3	2
CNC(=O)c1sc(-c2cccs2)nc1C	7	5	-2	0	·	3
O=C(c1ccc(COc2ccc3c(c2)CCC3)o1)N1CCN(c2ccccc2)CC1	0	62*	70	0	-6	3
Cn1c(CCN2CCCCC2)nc2cc(NC(=O)Nc3ccccc3)ccc21	0	58*	59	1	-4	1

Assay outcomes as filed in PubChem BioAssay.
